# Dicer processing – blocks human Dicer maturation of pre-miR-21; Q9UPY3; cat-ELCCA pre-miR-21 Dicer processing, chemiluminescence; hits give high values; z-score at 25 µM; hit rate 6% among 47,000; in the data active = z-score above about 3, passing the limit was not always enough;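 note: plate controls were vehicle for no effect and no enzyme for full effect; higher signal means more uncleaved substrate so more Dicer inhibition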
# Target sequence (Q9UPY3 whole entry, looked up): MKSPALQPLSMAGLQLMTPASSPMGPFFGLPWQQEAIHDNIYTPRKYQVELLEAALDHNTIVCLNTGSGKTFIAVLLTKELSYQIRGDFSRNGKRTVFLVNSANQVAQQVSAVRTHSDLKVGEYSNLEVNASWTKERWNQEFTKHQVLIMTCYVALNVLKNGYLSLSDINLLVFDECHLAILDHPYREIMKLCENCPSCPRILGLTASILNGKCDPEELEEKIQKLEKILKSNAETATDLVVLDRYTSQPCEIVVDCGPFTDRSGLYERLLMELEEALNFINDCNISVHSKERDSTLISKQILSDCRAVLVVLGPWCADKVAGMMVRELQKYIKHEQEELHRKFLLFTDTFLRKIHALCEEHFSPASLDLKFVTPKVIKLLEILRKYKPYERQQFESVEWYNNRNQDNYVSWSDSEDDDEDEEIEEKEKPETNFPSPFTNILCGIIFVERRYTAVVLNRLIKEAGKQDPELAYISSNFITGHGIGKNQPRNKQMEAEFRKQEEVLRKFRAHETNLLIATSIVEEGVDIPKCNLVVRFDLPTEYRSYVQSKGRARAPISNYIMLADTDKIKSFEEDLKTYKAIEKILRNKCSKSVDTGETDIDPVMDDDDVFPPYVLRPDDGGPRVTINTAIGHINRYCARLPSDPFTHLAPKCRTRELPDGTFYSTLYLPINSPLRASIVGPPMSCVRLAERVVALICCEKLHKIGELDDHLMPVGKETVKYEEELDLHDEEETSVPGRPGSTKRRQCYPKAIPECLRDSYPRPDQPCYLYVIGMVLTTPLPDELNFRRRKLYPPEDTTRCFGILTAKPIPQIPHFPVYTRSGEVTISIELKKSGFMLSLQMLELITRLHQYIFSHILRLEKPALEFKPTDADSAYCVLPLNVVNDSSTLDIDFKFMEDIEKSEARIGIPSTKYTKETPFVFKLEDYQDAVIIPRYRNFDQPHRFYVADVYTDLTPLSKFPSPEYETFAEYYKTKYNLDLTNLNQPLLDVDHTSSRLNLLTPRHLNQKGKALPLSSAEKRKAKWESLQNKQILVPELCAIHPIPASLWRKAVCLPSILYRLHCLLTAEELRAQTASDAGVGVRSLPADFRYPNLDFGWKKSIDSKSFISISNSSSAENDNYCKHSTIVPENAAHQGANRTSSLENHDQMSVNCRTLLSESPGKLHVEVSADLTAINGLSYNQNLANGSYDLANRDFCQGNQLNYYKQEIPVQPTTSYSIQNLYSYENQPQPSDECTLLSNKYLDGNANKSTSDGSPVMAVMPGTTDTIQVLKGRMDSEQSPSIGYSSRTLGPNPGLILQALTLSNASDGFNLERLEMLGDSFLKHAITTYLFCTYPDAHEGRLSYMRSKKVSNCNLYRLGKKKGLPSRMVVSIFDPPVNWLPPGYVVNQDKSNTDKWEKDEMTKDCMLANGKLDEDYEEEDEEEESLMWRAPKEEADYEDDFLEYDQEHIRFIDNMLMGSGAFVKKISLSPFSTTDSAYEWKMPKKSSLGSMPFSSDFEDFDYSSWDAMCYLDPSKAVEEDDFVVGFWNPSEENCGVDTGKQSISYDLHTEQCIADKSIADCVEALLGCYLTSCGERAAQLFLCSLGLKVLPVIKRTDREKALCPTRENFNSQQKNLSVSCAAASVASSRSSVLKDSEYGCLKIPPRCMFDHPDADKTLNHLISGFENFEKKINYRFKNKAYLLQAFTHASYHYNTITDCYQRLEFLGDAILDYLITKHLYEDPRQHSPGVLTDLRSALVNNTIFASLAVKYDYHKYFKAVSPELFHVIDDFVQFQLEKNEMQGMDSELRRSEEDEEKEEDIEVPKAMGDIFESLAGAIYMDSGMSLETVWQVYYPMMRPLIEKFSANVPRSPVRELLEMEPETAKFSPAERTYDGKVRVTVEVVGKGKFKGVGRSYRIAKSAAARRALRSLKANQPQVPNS
# An asterisk follows results filed as active. Many of the other results were omitted from the sample, so hits are more common in it than they were.
SMILES,Dicer processing
CCOC(=O)C1=C(C)NC2=C(C(=O)CCC2)C1c1cccc(Br)c1 (centres undefined),-0.86
Cc1cc(C)c2c(n1)sc1c(N(Cc3ccccc3)Cc3ccccc3)ncnc12,-0.77
COc1cc(C2c3c(oc4ccccc4c3=O)C(=O)N2c2nccs2)ccc1OCc1ccccc1 (centres undefined),-0.43
COc1cc2ccccc2cc1C(=O)OCc1nc2ccccc2s1,0.83
O=C(C1=NOC2(C(=O)c3ccccc3C2=O)C1c1ccccc1)c1ccccc1 (centres undefined),3.9*
CCOc1cc(C(Nc2ccccn2)c2ccc3cccnc3c2O)ccc1O (centres undefined),11
NNC(=O)CNc1cccc([N+](=O)[O-])c1,0.71
COc1cccc(C2C(C#N)=C3N=C(N)c4ccccc4N3C3=C2C(=O)CC(C)(C)C3)c1OC (centres undefined),0.02
CN(n1cnc2ccsc2c1=O)S(=O)(=O)c1ccc(Cl)cc1,0.02
COc1cc(/C=C/C(=O)NCC(=O)O)cc(Br)c1OC,-0.09
CC(=O)/C=C(/NCCN/C(=C/C(C)=O)c1ccccc1)c1ccccc1,1.5
CSc1nc(COc2ccccc2Cl)nc(-c2cccs2)c1C#N,-1.7
Cc1cccc(OCCSc2nc3ccccc3n2CCO)c1,5.6*
Cc1nc(N2CCN(c3ccccn3)CC2)nc2c1C(=O)CC(c1ccccc1F)C2 (centres undefined),-1.4
Cc1nn(Cc2n[nH]c(=S)o2)c(C)c1Br,1.3
COc1ccc(C(=O)CCC(=O)CCC(=O)O)cc1,0.06
O=C(c1cccs1)C(O)c1cccs1 (centres undefined),-0.15
Cn1nnnc1SCCNCc1cc(Br)ccc1OCc1ccc(F)cc1,1.3
CC(=O)Nc1ccc(S(=O)(=O)Oc2c(Cl)cc(C)cc2Cl)cc1,4.5*
O=c1[nH]c2ccccc2c2oc(-c3ccccc3)nc12,-1.2
COc1cc2c(C)[nH]c(=O)c([N+](=O)[O-])c2cc1OC,-1.7
Cc1cc(NS(=O)(=O)c2ccc(Nc3nc(-c4c(C)nc5ccccn45)cs3)cc2)no1,3.5*
Cc1cc(Cc2cccs2)c(=O)[nH]n1,1.4
CCSc1nnc2c(n1)OC(CC)=Nc1ccccc1-2,-1.2
COc1ccc(N2C(=O)CC(NCCc3c[nH]c4ccc(Cl)cc34)C2=O)cc1 (centres undefined),-0.9
SMILES,Dicer processing
C/C(Cc1ccccc1)=N\NC(=O)c1ccncc1,-0.68
CCN(CC)CCSc1nc(O)c(C(C)C)c(=O)[nH]1,4.2*
Cn1c(S(=O)(=O)Cc2ccc(Cl)cc2)nc2ccccc21,-0.41
COc1cc2[nH]c(Nc3ccc(Cl)cc3)c([N+](=O)[O-])c2cc1OC,0.7
CCN(CC)c1ccc2c(c1)OC(N)=C(C#N)C2c1cccc(OC)c1 (centres undefined),1.5
CC1CC(C)(C)N(C(=O)CN2C(=O)CCC2=O)c2ccccc21 (centres undefined),1.8
O=C(NNC(=S)Nc1cc(Cl)ccc1Cl)c1ccccc1Cl,-0.33
CCN(CC)C(=O)O/N=C(\N)c1cc(Br)c(OC)c(Br)c1,-3
CC(C)NS(=O)(=O)c1ccc(Cl)cc1I,-1.5
O=C(Nc1ccccc1C(=O)O)OCC1c2ccccc2-c2ccccc21,5.2*
CCCc1nc2sc3c(NCCN(C)C)ncnc3c2c2c1CCCC2,0.06
Nc1ccc(-c2nc3ccccc3s2)cc1,2.9
CC(C)Oc1cc(C(F)(F)F)nc2ccc(CSc3nc4ccccc4[nH]3)cc12,0.5
CNC(=S)NNC(=O)c1sc2nc(C)cc(C)c2c1N,4.6*
CC(C)(C)c1cc(NC(=O)Nc2ccc(OCc3ccccc3)cc2)no1,0.88
CCc1ccnc(NS(=O)(=O)c2ccc3c(c2)OCCCO3)c1,-1.5
CC(=O)Oc1ccc(C2C(C(=O)OC3CCCCC3)=C(C)NC3=C2C(=O)CCC3)cc1 (centres undefined),-0.36
Clc1ccc(Nc2nc(-c3ccncc3)cs2)cc1,5.6*
Cc1ccc(CNc2ccc(N3CCOCC3)cc2)s1,4*
O=C(c1cccc(Cl)c1)c1cc2cc([N+](=O)[O-])ccc2o1,-1.8
COc1ccc(C(C)=O)cc1CSc1nnc(-c2ccc(C(F)(F)F)cc2)n1Cc1ccco1,0.32
Cc1ccccc1-c1nc(NC(=O)CSc2ncnc3sc(C)c(C)c23)ns1,3*
COc1cc(C2c3c(oc4ccccc4c3=O)C(=O)N2Cc2ccc(F)cc2)ccc1O (centres undefined),1.1
Cc1oc2cc(O)ccc2c(=O)c1-c1ccc2c(c1)OCCO2,5.5*
CC(=O)Nc1cccc(-n2nnc(SCC(=O)c3ccc4c(c3)OCCO4)n2)c1,-2.1
SMILES,Dicer processing
O=C(Nc1csc2ccccc12)NC1Cc2ccccc2C1,1.6
Cc1c([N+](=O)[O-])c(/C=C/N(C)C)nn1C,1.3
COC(=O)c1ccc(N2CCc3cc4ccc(C)cc4nc32)cc1,3*
O=C(CN1C(=O)CSC1=O)Nc1ccc(Cl)cc1,-1.8
Cc1ccc(-c2nc(NC(=O)CSc3nnc(C)s3)ns2)cc1,1.9
Cc1ccc2c(C)nc(NC3=NCN(Cc4ccco4)CN3)nc2c1,-0.72
O=S(=O)(c1ccccc1)N1CCN(Cc2ccc3c(c2)OCO3)CC1,8
COc1ccc(OC(=O)c2ccncc2)cc1,1.9
CCOC(=O)Cc1cc(=O)n2[nH]c(C(F)(F)F)nc2n1,1.4
CCOC(=O)C(=CNNC(=O)CCc1ccc(O)cc1)C(=O)OCC,-0.3
O=C(CC1SC(=Nc2ccccc2)NC1=O)Nc1ccccc1Cl (centres undefined),-0.66
COc1cc(/C=N/c2nccs2)ccc1O,3.1*
S=C(Nc1ccccc1)N1N=C2c3ccccc3CCC2C1c1ccc(Cl)cc1 (centres undefined),-2.2
COC(=O)CCc1nc2ccccc2nc1OC,3.5*
COc1nc2ccccc2nc1CCC(=O)O,3.8*
COc1cccc(C(=O)NCCN2CCN(c3ccc(Cl)cc3)CC2)c1,3.9*
CCOC(=O)/C(=C(/C)N)C1CC(=O)N(c2ccccc2)C1=O (centres undefined),0.57
CSc1nnc(SCC(=O)c2ccc3c(c2)OCCO3)s1,1.9
O=C(/C=C/Sc1c(Cl)cccc1Cl)c1cccc(Br)c1,0.31
N/C(=N\C(=O)N1CCOCC1)c1ccccc1OC(F)(F)F,-0.73
O=C(O)CCC(Nc1ncnc2ccccc12)C(=O)O (centres undefined),1.3
O=[N+]([O-])c1ccc(Sc2c(-c3ccc(Br)cc3)nc3ccccn23)cc1,-1.9
CCn1c(=O)c2c(nc3n2CC(C)CN3c2ccc(Br)cc2)n(C)c1=O (centres undefined),0.55
N/C(=N\N=C\c1cccs1)SCc1ccccc1,2.9
CCN(CC)c1ccc(Nc2nc(-c3sc(N)nc3C)cs2)cc1,-0.11
O=C(O)C1C2C=CC(C2)C1C(=O)N1CCc2ccccc21 (centres undefined),2.5
CC(C)(C)c1cc2nc(C(F)(F)F)cc(Oc3cccc(C(F)(F)F)c3)n2n1,-1.1

# Screening results: PubChem BioAssay, Center for Chemical Genomics, University of Michigan
